Records with an inconclusive call do not appear. The source made the active and inactive calls. Calls follow the shape of the dose curve; as a rule, active = well fitted inhibition curve with a large enough effect; inconclusive = small, poorly fitted or top-dose-only effect; inactive = flat fitted curve, though single readings scatter.
How the values were obtained:
TAB113 = experiment: qHTS profiling for inhibitors of Plasmodium falciparum proliferation (AID 504749);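 also: 0% = DMSO vehicle and full inhibition = artemisinin control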; settings: P. falciparum in erythrocytes, SYBR Green DNA, 72 h; series mostly up to 28.7 µM
Outline: (§1)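 P. falciparum-infected erythrocytes (0.3% parasitemia, 2.5% hematocrit final) were exposed to compounds for 72 h at 37 C in 5% CO2, then lysed with SYBR Green buffer overnight at room temperature; parasite DNA fluorescence was normalized to artemisinin and DMSO controls.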

TAB165 = experiment: as above; settings: P. falciparum in erythrocytes, SYBR Green DNA, 72 h; series mostly up to 28.7 µM
Outline: as §1

W2 = experiment: as above; settings: P. falciparum in erythrocytes, SYBR Green DNA, 72 h; series mostly up to 28.7 µM
Outline: as §1

CRL-7250 = normal cell line; experiment: Cytotoxic Profiling of Annotated Libraries Using Quantitative High-Throughput Screening (AID 1296008); settings: Five cell lines viability, CellTiter-Glo ATP luminescence, 48-72 h; max response: hits give low values; as to max response: % is scaled to controls: 0 for no effect and ±100 for the full control effect
Outline: (§2)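 Compounds were pin-transferred onto cells and incubated 48 or 72 hr at 37 degree Celsius, 95% humidity. CellTiter-Glo was added, plates sat 10 min at room temperature, then ATP-coupled luminescence was imaged as the viability read-out.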

HEK293 = experiment: as above; settings: Five cell lines viability, CellTiter-Glo ATP luminescence, 48-72 h; max response: hits give low values
Outline: as §2

HaCat = experiment: as above; settings: Five cell lines viability, CellTiter-Glo ATP luminescence, 48-72 h; max response: hits give low values
Outline: as §2

KB-3-1 = experiment: as above; settings: Five cell lines viability, CellTiter-Glo ATP luminescence, 48-72 h; max response: hits give low values
Outline: as §2

NIH3T3 = experiment: as above; settings: Five cell lines viability, CellTiter-Glo ATP luminescence, 48-72 h; max response: hits give low values
Outline: as §2
Also: nearly all actives have a fitted effect of over 60% in size.

CCCCNC(=O)NS(=O)(=O)c1ccc(N)cc1
inactive: Potency (TAB113) | Potency (TAB165) | Potency (W2) | max response (CRL-7250) -16.6% | max response (HEK293) 2.1% | max response (HaCat) 3.3% | max response (KB-3-1) 10% | max response (NIH3T3) -1.55%

OC1C(O)C(O)C(O)C(O)C1O (stereo not given)
inactive: Potency (TAB113) | Potency (TAB165) | Potency (W2) | outcome (CRL-7250) | max response (HEK293) 2.94% | max response (HaCat) 2.27% | max response (KB-3-1) -8.66% | max response (NIH3T3) -6.2%

Cn1c(=O)c2[nH]c(Br)nc2n(C)c1=O
inactive: Potency (TAB113) | Potency (TAB165) | Potency (W2) | outcome (CRL-7250) | max response (HEK293) -7.38% | max response (HaCat) -0.598% | max response (KB-3-1) -9.6% | max response (NIH3T3) -3.31%

CC(=O)NCCCCCC(=O)O
inactive: Potency (TAB113) | Potency (TAB165) | Potency (W2) | max response (CRL-7250) -1.79% | max response (HEK293) 1.53% | max response (HaCat) -2.92% | max response (KB-3-1) 0.772% | max response (NIH3T3) -7.1%

CCc1oc2ccccc2c1C(=O)c1cc(I)c(O)c(I)c1
inactive: Potency (TAB113) | Potency (TAB165) | Potency (W2) | max response (CRL-7250) -2.92% | max response (HEK293) -23.3% | max response (HaCat) -7.93% | max response (KB-3-1) -18.7% | max response (NIH3T3) -1.15%

COc1cc(N)c(Cl)cc1C(=O)NC1CCN(Cc2ccccc2)CC1
inactive: Potency (TAB113) | outcome (CRL-7250) | max response (HEK293) -8.36% | max response (HaCat) 1.83% | max response (KB-3-1) 3.83% | max response (NIH3T3) -4.33%

CC(=O)Nc1ncc([N+](=O)[O-])s1
inactive: Potency (TAB113) | Potency (TAB165) | Potency (W2) | max response (CRL-7250) 2.19% | max response (HEK293) 0.687% | max response (HaCat) 4.2% | max response (KB-3-1) 1.85% | max response (NIH3T3) 4.2%

Nc1nc(-c2ccccc2)c(Br)c(=O)[nH]1
inactive: Potency (TAB113) | Potency (TAB165) | Potency (W2) | max response (CRL-7250) -18.3% | max response (HEK293) -28.5% | max response (HaCat) -7.63% | max response (KB-3-1) 4.06% | max response (NIH3T3) -18.4%

CCOC(=O)c1ccc(N)cc1
inactive: Potency (TAB113) | Potency (TAB165) | Potency (W2) | max response (CRL-7250) -8.72% | max response (HEK293) -24% | max response (HaCat) -25.3% | max response (KB-3-1) 1.36% | max response (NIH3T3) -0.465%

CCOc1ccc(NC(C)=O)cc1
inactive: Potency (TAB113) | Potency (TAB165) | Potency (W2) | max response (CRL-7250) -21.4% | max response (HEK293) -5.15% | max response (HaCat) -1.35% | max response (KB-3-1) 8.88% | max response (NIH3T3) -7.54%

CC[C@H](c1ccc(O)cc1)[C@@H](CC)c1ccc(O)cc1
inactive: Potency (TAB113) | Potency (TAB165) | Potency (W2) | max response (CRL-7250) 3.93% | max response (HEK293) -17.5% | max response (HaCat) 0.0962% | max response (KB-3-1) 5.55% | max response (NIH3T3) 4.6%

C=CCN1CCc2nc(N)sc2CC1
inactive: Potency (TAB113) | Potency (TAB165) | Potency (W2) | max response (CRL-7250) -5.69% | max response (HEK293) 0.777% | max response (HaCat) -12.6% | max response (KB-3-1) 3.04% | max response (NIH3T3) 2.55%

CCCCCCCCCCCCSCCOCCO
inactive: Potency (TAB113) | Potency (TAB165) | Potency (W2) | max response (CRL-7250) 2.82% | max response (HEK293) -0.323% | max response (HaCat) 0.693% | max response (KB-3-1) 1.68% | max response (NIH3T3) -3.9%

CCCCCCCCCCCCCC(=O)OC(C)C
inactive: Potency (TAB113) | Potency (TAB165) | Potency (W2) | max response (CRL-7250) -4.95% | max response (HEK293) -0.105% | max response (HaCat) -4.71% | max response (KB-3-1) -19% | max response (NIH3T3) 2.35%

CCNC(=O)NCc1cccc(Cl)c1
inactive: Potency (TAB113) | Potency (TAB165) | Potency (W2) | outcome (CRL-7250) | max response (HEK293) 4.87% | max response (HaCat) -5.45% | max response (KB-3-1) 2.4% | max response (NIH3T3) 0.416%

CCCCCCCCOc1ccc(C(=O)c2ccccc2)c(O)c1
inactive: Potency (TAB113) | Potency (TAB165) | Potency (W2) | max response (CRL-7250) -1.36% | max response (HEK293) -1.87% | max response (HaCat) -8.31% | max response (KB-3-1) 1.72% | max response (NIH3T3) -1.51%

CC(C)Cc1ccc(CC(=O)O)cc1
inactive: Potency (TAB113) | Potency (TAB165) | Potency (W2) | max response (CRL-7250) 2.76% | max response (HEK293) -6.81% | max response (HaCat) -0.56% | max response (KB-3-1) -9.62% | max response (NIH3T3) 2.82%

Cc1nc(-c2ccc(Cl)cc2)oc1COC(C)(C)C(=O)O
inactive: Potency (TAB113) | Potency (TAB165) | Potency (W2) | outcome (CRL-7250) | max response (HEK293) 4.06% | max response (HaCat) 3.89% | max response (KB-3-1) -5.49% | max response (NIH3T3) 1.1%

Nc1ccc(C(=O)NCC(=O)O)cc1
inactive: Potency (TAB113) | Potency (TAB165) | Potency (W2) | max response (CRL-7250) -1.17% | max response (HEK293) 0.145% | max response (HaCat) 0.603% | max response (KB-3-1) 28.3% | max response (NIH3T3) -6.17%
